Values joined by “and” are separate entries in the source; they are usually repeats but may differ in a detail not shown here. Equal entries are not always repeated. Results filed as inconclusive are left out. Some structures have more than one record in an assay (separate samples or runs), and their calls can disagree. Active and inactive are the calls of the source. Calls follow the shape of the dose curve; as a rule, active = well fitted curve in the direction sought with a large enough effect; inconclusive = small, poorly fitted or top-dose-only effect, or another doubt; inactive = no such curve, though single readings can be large; an effect the other way counts as inactive or inconclusive.
Experiments:
[1] = molecular target: Glutathione peroxidase 1 (Homo sapiens) (UniProt P07203); assay: Primary qHTS Assay for Inhibitors of Recombinant Selenoprotein Glutathione Peroxidase 1 (GPX1) (AID 1845191); also: nearly all actives have a fitted effect of over 65% in size; as to activity, negative = inhibition: % is scaled to controls: 0 for no effect and ±100 for the full control effect
Method in brief: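 10 nM GPX1 + cpd, 30 min RT; start w/ 1 mM GSH, 0.5 mM cumene hydroperoxide, 0.5 mM NADPH, 100 nM GR, 0.01% BSA; buffer 50 mM Tris-HCl pH 7.5, 2 mM EDTA, 150 mM NaCl; Fl 340/450, 0 & 15 min.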

[2] = molecular target: Phospholipid hydroperoxide glutathione peroxidase GPX4 (Homo sapiens) (UniProt P36969); assay: Primary qHTS Assay for Inhibitors of Recombinant Selenoprotein Glutathione Peroxidase 4 (GPX4) (AID 1845192); also: nearly all actives have a fitted effect of over 65% in size; also: potency is read from the fitted curve at half-maximal effect; as to activity change, negative = inhibition: series mostly up to about 50 µM; % is scaled to controls: 0 for no effect and ±100 for the full control effect
Method in brief: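 NADPH consumption, followed by fluorescence at 340/450 nm between 0 and 15 min, reports GPX4 activity via coupled glutathione reductase (100 nM). Enzyme 200 nM was pre-exposed to compound 30 min; 0.5 mM cumene hydroperoxide and 1 mM GSH served as substrates.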

[3] = molecular target: Luciferin 4-monooxygenase (Photinus pyralis) (UniProt P08659); assay: Primary firefly luciferase (FLuc) qHTS assay for identification of artifact compounds. (AID 1845220); also: nearly all actives have a fitted effect of over 60% in size;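 as to activity change, negative = inhibition: series mostly up to about 54 µM; plate controls were DMSO vehicle for no effect and no enzyme for full effect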
Method in brief: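 Compounds sat 15 min at room temperature with 10 uM luciferin and 10 uM ATP (pH 7.6 Tris acetate). Firefly luciferase (10 nM final) was then added, and luminescence was read 5 min later. Data normalized to no-enzyme and DMSO controls were Hill-fitted.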

[4] = Primary fluorescence-based thiol-reactive (MSTI) qHTS assay for identification of artifact compounds. (AID 1845221); also: nearly all actives have a fitted effect of over 65% in size; also: potency is read from the fitted curve at half-maximal effect;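 as to activity change, negative = thiol reactive: series mostly up to about 54 µM; thiol-reactive compounds lower the probe fluorescence signal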
Method in brief: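 Probe: MSTI 4 uM, PBS pH 7.4, 2% DMSO. Incubation 1 h, RT, light-protected. Readout fluorescence 525/598 nm.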

[5] = tested on: Nanoluciferase (engineered Oplophorus gracilirostris luciferase); assay: Primary Nanoluciferase (NLuc) qHTS assay for identification of artifact compounds. (AID 1845222);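 also: series mostly up to about 54 µM; 0% = DMSO and -100% = no enzyme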
Method in brief: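 Luminescence from secreted NLuc (filtered, 1:55-diluted S16 cell medium) read 5 min after Nano-Glo substrate; compounds preincubated 15 min, RT. Hill fits of inhibition normalized to DMSO and no-enzyme.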

[6] = Primary redox qHTS assay for identification of artifact compounds. (AID 1845223);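 also: 0% = DMSO and 100% = reference compound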
Method in brief: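 Amplex Red (25 uM) and HRP (250 mU/mL) in HBSS, with compounds for 15 min, then 250 uM DTT for 30 min, room temperature, dark. Fluorescence 525/598 nm read; normalized to DMSO and 10 uM DA3003; Hill fit.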

Chain of Glutathione peroxidase 1 (Homo sapiens) (P07203 whole entry, looked up): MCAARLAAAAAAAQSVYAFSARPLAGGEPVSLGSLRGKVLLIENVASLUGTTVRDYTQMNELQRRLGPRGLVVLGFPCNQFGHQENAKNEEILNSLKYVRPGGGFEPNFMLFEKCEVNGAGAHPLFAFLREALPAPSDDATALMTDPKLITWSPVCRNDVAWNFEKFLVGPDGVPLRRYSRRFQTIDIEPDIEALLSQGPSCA
Chain of Phospholipid hydroperoxide glutathione peroxidase GPX4 (Homo sapiens) (P36969 whole entry, looked up): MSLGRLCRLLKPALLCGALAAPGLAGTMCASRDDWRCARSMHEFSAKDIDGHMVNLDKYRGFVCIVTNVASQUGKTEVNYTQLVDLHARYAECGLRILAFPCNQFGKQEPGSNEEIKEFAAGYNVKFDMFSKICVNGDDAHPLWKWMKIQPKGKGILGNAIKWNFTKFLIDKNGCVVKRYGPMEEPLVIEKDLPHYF

CCN1CCC[C@@H]1CNC(=O)c1ccc2c(c1)NC(=O)c1cccc(C)c1S2
inactive: Potency [1] | Potency [2] | Potency [3] | Potency [4] | Potency [5] | Potency [6]

COc1cc(-c2nc(N[C@H](CO)Cc3ccccc3)ccc2C(=O)NCCOc2ccccc2)cc(OC)c1OC
inactive: Potency [1] | Potency [2] | Potency [3] | Potency [4] | Potency [5] | Potency [6]

C=C(C)Cn1c(SCC(=O)c2cccs2)nc2sc3c(c2c1=O)CCCC3
inactive: Potency [1] | Potency [2] | Potency [3] | Potency [4] | Potency [5] | Potency [6]

COC1CC(O[C@H]2CC[C@]3(C)C4CC[C@]5(C)C(C6=CC(=O)OC6)=CCC56OC46CC[C@@H]3C2)OC(C)C1O[C@@H]1O[C@H](CO[C@@H]2O[C@H](CO)[C@@H](O)[C@H](O)[C@H]2O)[C@@H](O)[C@H](O)[C@H]1O (some centres not stated)
inactive: Potency [1] | Potency [2] | outcome [3] inactive [at 11.6 µM] | activity change, negative = thiol reactive [4] 101% [at 11.5 µM] | activity, negative = inhibition [5] 0% [at 11.6 µM] | redox activity (% of DA3003) [6] 3.85% [at 11.5 µM]

CC(C)c1ccc(NC(=O)Cn2cnc3c2c(=O)n(C)c(=O)n3C)cc1
inactive: Potency [1] | Potency [2] | Potency [3] | Potency [4] | Potency [5] | Potency [6]

CCCCCCCCn1cc(CN(CC)CC)c2cc(-c3cnc(N)nc3)ccc21
inactive: Potency [1] | Potency [2] | Potency [3] | Potency [4] | Potency [5] | Potency [6]

COc1cc(C(C)=O)c(OC)c2c1OC(C)(C)C=C2
inactive: Potency [1] | Potency [2] | Potency [3] | Potency [4] | Potency [5] | Potency [6]

CCOc1nc(NC(=O)Cc2cc(OC)ccc2OC)cc(N)c1C#N
inactive: Potency [1] | Potency [2] | Potency [3] | Potency [4] | Potency [5] | Potency [6]

COC(=O)CC[C@@H](C)C1CCC2C3CCC4C[C@H](OC(C)=O)CCC4(C)C3C[C@H](O)C21C (some centres not stated)
inactive: Potency [1] | Potency [2] | Potency [3] | Potency [4] | Potency [5] | Potency [6]

O=c1cc(N2CCOCC2)nc2c3ccccc3ccn12
inactive: Potency [1] | Potency [2] | Potency [3] | Potency [4] | Potency [5] | Potency [6]

CCO[C@H]1CN(C2CCC(O)(c3ccc4c(c3)OCO4)CC2)C[C@@H]1NC(=O)CNC(=O)c1cccc(C(F)(F)F)c1 (some centres not stated)
inactive: Potency [1] | Potency [2] | Potency [3] | Potency [4] | Potency [5] | Potency [6]

CC(C)OC(=O)N1CCC(Oc2ncnc3c2cnn3-c2ccc(S(C)(=O)=O)cc2F)CC1
inactive: Potency [1] | Potency [2] | Potency [3] | Potency [4] | Potency [5] | Potency [6]

C1=C/COCc2cc(ccc2OCCN2CCCC2)Nc2nccc(n2)-c2cccc(c2)COC/1
inactive: Potency [1] | Potency [2] | Potency [3] | Potency [4] | Potency [5] | Potency [6]

CC(=O)O[C@@H]1C[C@@]2(C)C(CC[C@]3(C)C2CC=C2C4CC(C)(C)CC[C@]4(C(=O)O)CC[C@]23C)C(C)(C)[C@H]1O (some centres not stated)
inactive: Potency [1] | Potency [2] | Potency [3] | Potency [4] | Potency [5] | Potency [6]

CN1c2c(nc(N)[nH]c2=O)NC[C@@H]1CNc1ccc(C(=O)N[C@@H](CCC(=O)O)C(=O)O)cc1
inactive: Potency [1] | Potency [3] | Potency [4] | Potency [5] | Potency [6]
inactive and 1.24 µM (active): Potency [2]

CCC(C)(OC(C)=O)C(=O)O[C@H]1[C@H](OC(C)=O)[C@]2(CO)[C@H](O)[C@H](O)[C@]3(C)C(=CCC4[C@@]5(C)CC[C@H](O[C@@H]6O[C@H](C(=O)O)[C@@H](O)[C@H](O[C@@H]7OC[C@H](O)[C@H](O[C@@H]8OC[C@H](O)[C@H](O)[C@H]8O)[C@H]7O)[C@H]6O[C@@H]6O[C@H](CO)[C@@H](O)[C@H](O)[C@H]6O)C(C)(C)C5CC[C@]43C)[C@@H]2CC1(C)C (some centres not stated)
inactive: activity, negative = inhibition [1] -12.6% [at 9.52 µM] | activity change, negative = inhibition [2] -15.3% [at 9.73 µM] | activity change, negative = inhibition [3] -11% [at 11.6 µM] | activity change, negative = thiol reactive [4] 202% [at 11.5 µM] | activity, negative = inhibition [5] -1.71% [at 11.6 µM] | redox activity (% of DA3003) [6] 22% [at 11.5 µM]

N#Cc1ccc(-c2ccc(S(=O)(=O)Nc3cccc(N)n3)cc2)cc1
inactive: Potency [1] | Potency [2] | Potency [3] | Potency [4] | Potency [5] | Potency [6]

C=CC(=O)N1CCC(Oc2cc3c(Nc4ccc(Cl)c(Cl)c4F)ncnc3cc2OC)CC1
inactive: Potency [1] | Potency [2] | Potency [3] | Potency [4] | Potency [5] | Potency [6]

O=c1[nH]c2ccccc2n1CCN1CCN(c2cccc(C(F)(F)F)c2)CC1
inactive: Potency [1] | Potency [2] | Potency [3] | Potency [4] | Potency [5] | Potency [6]

C=C1C(=O)O[C@@H]2[C@H]1CC(=O)[C@H](C)[C@@](O)(C(=O)/C=C/C)[C@H]2OC(=O)C(C)CC (some centres not stated)
inactive: Potency [1] | Potency [2] | Potency [3] | Potency [4] | Potency [5] | Potency [6]

Oc1ccc(-c2cnc3ccc(NCc4ccco4)nn23)cc1
active: Potency [4] 5.97 µM
inactive: Potency [1] | Potency [2] | Potency [3] | Potency [5] | Potency [6]

Cc1cccc(CC(=O)N2CCc3c2ccc(-c2cn(C)c4ncnc(N)c24)c3F)n1
inactive: Potency [1] | Potency [2] | Potency [3] | Potency [4] | Potency [5] | Potency [6]
